Test results from PubChem BioAssay (NCATS).
Results filed as inconclusive are left out. Entries that show only a call come without a potency. Unmarked numbers belong to inactive results. Calls of active or inactive are those of the source. Calls come from the whole dose curve; as a rule, active = well fitted inhibition curve with a large enough effect; inconclusive = small, poorly fitted or top-dose-only effect; inactive = flat fitted curve, though single readings scatter.

Biological target: Aldehyde dehydrogenase, mitochondrial (Homo sapiens) (UniProt P05091)
Assay: qHTS for Inhibitors of the Aldehyde Dehydrogenase Family (ALDH2) Primary screen (AID 2061308); note: nearly all actives have a fitted effect of over 55% in size
Details: ALDH2 enzyme inhibition qHTS, 1536-well; series mostly up to 56 µM

SMILES | Potency | activity change, negative = inhibition
CC1(C)CCCC2(C)C1C(O)C=C(CO)C2(O)C(=O)O (centres undefined) | inactive | –
Cc1cccc(N(C)C(=S)Oc2ccc3c(c2)CCC3)c1 | inactive | –
CC(=O)OC/C(=C/C(=O)O)CC[C@@H]1C(C=O)=CC[C@@H]2C(C)(C)CCC[C@@]12C | inactive | –
C=C1C(=O)O[C@@H]2[C@H]1CCC(C)=C1CCC(=O)O[C@]12C | inactive | –
COC1CCCC/C(C)=C/C2C=C(C)C(C)C3C(CC(C)C)NC(=O)C23C(=O)C1 (centres undefined) | inactive | –
C=C(C)C(=O)O[C@H]1[C@H]2C(=C)C(=O)O[C@@H]2C[C@@H](C)/C=C\C(=O)[C@](C)(O)[C@@H]1OC(C)=O | inactive | –
COC(=O)C1(C)CCC2(C(=O)O)CCC3(C)C(=CCC4C5(C)CC(O)C(OC6OCC(O)C(O)C6O)C(C)(CO)C5CCC43C)C2C1 (centres undefined) | inactive | –
COc1ccc(C(=O)O[C@H]2CC(C)=CC[C@@]3(C)[C@@H](OC(C)=O)C[C@@](O)(C(C)C)[C@H]23)cc1 | inactive | –
C/C(=C\CCC(C)CCO)C(=O)OC[C@H]1O[C@@H](O[C@@H]2OC=C(C(=O)O)[C@H]3CC[C@](C)(O)[C@@H]23)C(O)[C@@H](O)C1O (some centres undefined) | inactive | –
CC(O)(C(=O)O)C1CCC2(C)C1CCC1(C)C2CCC2C3(C)CCC(O)C(C)(COC4OC(CO)C(O)C(O)C4O)C3CCC21C (centres undefined) | inactive | –
CS(=O)(=O)N(CC(=O)NCC1CC1)c1cc(C(F)(F)F)ccc1Cl | inactive | –
CC(=O)OC(C)(C)/C=C/C(=O)[C@](C)(O)C1[C@H](O)C[C@@]2(C)[C@@H]3CC=C4[C@@H](C[C@H](O[C@@H]5O[C@H](CO)[C@@H](O)[C@H](O)[C@H]5O)C(=O)C4(C)C)[C@]3(C)C(=O)C[C@]12C (some centres undefined) | inactive | –
CN(C)CC1CCOC1(c1ccccc1)c1ccccc1 (centres undefined) | inactive | –
C=CC(C)(O)CO[C@@H]1O[C@H](CO)[C@@H](O)[C@H](O)[C@H]1O (some centres undefined) | inactive | –
CC1CC[C@]2(C(=O)O)CC[C@]3(C(=O)O)C(=CCC4[C@@]5(C)CC[C@H](O[C@@H]6O[C@H](CO)[C@@H](O)[C@H](O)[C@H]6O)C(C)(C)C5CC[C@]43C)C2C1C (some centres undefined) | inactive | –
C/C1=C\[C@@H](C)C[C@@H](C)[C@@H](Cc2cnco2)OC(=O)/C(C)=C/[C@@H](C)C[C@@H](C)[C@@H](Cc2cnco2)OC1=O | inactive | –
O[C@@](Cc1ncc(CC2(C(F)(F)F)CC2)[nH]1)(c1ccc(-n2cccn2)cc1)C(F)(F)F | inactive | –
NC(=O)NCCCC(NC(=O)Cc1ccccc1)C(=O)O (centres undefined) | inactive | –
CC1=CC(=O)CC(C)(C)[C@H]1/C=C/C(CO)O[C@@H]1O[C@H](CO)[C@@H](O)[C@H](O)[C@H]1O (some centres undefined) | inactive | –
C[C@@H]1O[C@@H](OC[C@H]2O[C@@H](Oc3cc(O)cc4c3C(=O)C(O)(Cc3ccc(O)cc3)O4)[C@H](O)[C@@H](O)[C@@H]2O)[C@H](O)[C@H](O)[C@H]1O (some centres undefined) | inactive | –
CC1=C(C(=O)O)/C(=C/CO[C@@H]2O[C@H](COC(=O)/C=C/c3ccc(O)cc3)[C@@H](O)[C@H](O)[C@H]2O)C(O)C1 (some centres undefined) | inactive | –
COc1c2c(c(CO)c3c1C(=O)OC3)OC1(C)CCC3(O)C(C)(C)OC(=O)CCC3(C)C1C2 (centres undefined) | inactive | –
CCCCn1ccc(N2CCC(c3ccccc3)CC2)c(Cl)c1=O | inactive | –
C/C=C(\C)C(=O)O[C@@H]1CC2[C@@H](CC=C3C[C@@H](O[C@H]4C[C@H](OC)[C@H](O[C@H]5C[C@H](OC)[C@H](O[C@@H]6O[C@H](C)[C@@H](O[C@H]7C[C@H](OC)[C@H](O[C@@H]8O[C@H](CO)[C@@H](O)[C@H](O)[C@H]8O)[C@@H](C)O7)[C@H](OC)[C@H]6O)[C@@H](C)O5)[C@@H](C)O4)CC[C@@]32C)[C@@]2(O)CC[C@H](C(C)=O)[C@@]12C (some centres undefined) | – | 12% [at 11.2 µM]
CC(=O)OCC1=C[C@@H]2OC(=O)C3=CO[C@@H](O[C@@H]4O[C@H](CO)[C@@H](O)[C@H](O)[C@H]4O)[C@H]1[C@@H]32 | inactive | –
O=C(CCc1ccccc1)c1c(O)c([C@@H]2O[C@H](CO)[C@@H](O)[C@H](O)[C@H]2O)c(O)c([C@@H]2O[C@H](CO)[C@@H](O)[C@H](O)[C@H]2O)c1O | inactive | –
COc1c(C)c2c(c(O)c1C/C=C(\C)CC/C=C(\C)CCC(=O)O)C(=O)OC2 | inactive | –
CC12CC34C=CC(=O)C(C)(CCC(=O)O)C3C(CC1C4)O2 (centres undefined) | inactive | –
CC(C)(O)c1ccc2c(c1)C(O)CC1C(C)(C(=O)O)CCCC21C (centres undefined) | inactive | –
